Experimental findings from PubChem BioAssay (NCI) are described below.

The panel holds about 83,000 compounds, 20% with a hit somewhere; the sample as a whole holds those more often.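 Single-concentration screen, 48 h exposure, 96-well plates. Endpoint: percent growth. Below 10 = active.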 Unmarked numbers belong to inactive results. The source made the active and inactive calls.

Test systems include HCT-15 colon; HT29 colon; SNB-75 CNS; SNB-19 CNS; U251 CNS; PC-3 prostate; SK-MEL-5 melanoma; UACC-62 melanoma; LOX IMVI melanoma; SK-MEL-28 melanoma; EKVX NSCLC; SN12C renal; UO-31 renal; ACHN renal; CAKI-1 renal; A498 renal; CCRF-CEM leukemia; MOLT-4 leukemia; TK-10 renal; SK-MEL-2 melanoma.
Common to all, as to experiment: NCI-60 one-dose screen, 48 h (100 = growth as untreated, 0 = no growth, -100 = all killed)
What all share (details): 10 µM unless noted

Consider `O=C1/C(=C/c2ccccc2F)CNC/C1=C\c1ccccc1F`, for which the growth was -0.826% (active) with HCT-15 colon; -35.4% (active) in the test with HT29 colon; 32.5% with SNB-75 CNS; 3.94% (active) in the test with SNB-19 CNS; -85.3% (active) in the test with U251 CNS; 4.63% (active) with PC-3 prostate. The growth in the test with SK-MEL-5 melanoma was -88.4% (active); with UACC-62 melanoma, -58.3% (active); in the test on LOX IMVI melanoma it was -83.5% (active); in the test on SK-MEL-28 melanoma, -91.1% (active); in the test on EKVX NSCLC, 22.4%; in the test with SN12C renal, -51.1% (active). Moreover, the growth in the test on UO-31 renal is -89.6% (active); with ACHN renal, -48.9% (active); in the test on CAKI-1 renal, -52.5% (active); in the test on A498 renal, -38.8% (active); in the test on CCRF-CEM leukemia, -36.3% (active); in the test on MOLT-4 leukemia it was -32.5% (active).
As to `Nc1cccc2c(=S)c3ccccc3[nH]c12`, the growth is 95.4% in the test on HCT-15 colon; 117% with HT29 colon; 94.6% with SNB-75 CNS; 89.8% in the test with SNB-19 CNS; 104% with U251 CNS; 82.5% in the test with PC-3 prostate. Further, the growth in the test with SK-MEL-5 melanoma was 91.4%; in the test on UACC-62 melanoma it was 87.6%; with LOX IMVI melanoma, 88.5%; with SK-MEL-28 melanoma, 114%; with EKVX NSCLC it was 93.6%; with SN12C renal it was 90.6%. Besides, the growth in the test with UO-31 renal is 56.4%; with TK-10 renal, 192%; with ACHN renal, 92.7%; in the test on CAKI-1 renal it was 77.1%; in the test on A498 renal it was 64.5%; in the test on CCRF-CEM leukemia it was 100%. Further, the growth in the test on MOLT-4 leukemia is 104%.
On to `CCCCCCCC/C=C\CCCCCCCCOc1cccc(CC(=O)NCC[N+]2(C)CCCC2)c1`, for which the growth is 98.7% in the test with HCT-15 colon; 38.5% in the test with HT29 colon; 53.3% in the test with SNB-75 CNS; 62.6% in the test with SNB-19 CNS; 53.5% with U251 CNS; 36.3% in the test with PC-3 prostate. Moreover, the growth is 94.1% in the test with SK-MEL-5 melanoma; 71.7% with UACC-62 melanoma; 87% with LOX IMVI melanoma; 98.6% in the test on SK-MEL-28 melanoma; 89.4% in the test on EKVX NSCLC; 53% with SN12C renal. Further, the growth is 94.1% with UO-31 renal; 84.7% in the test with TK-10 renal; 99% with ACHN renal; 78.1% in the test on CAKI-1 renal; 51.6% in the test on CCRF-CEM leukemia; 80.3% in the test with MOLT-4 leukemia.
Take `Cc1ccc(S(=O)(=O)N2CCc3ccc(O)c4c3C2Cc2ccc3c(c2-4)OCO3)cc1` (stereo not drawn): the growth in the test with HCT-15 colon was 30.6%; with HT29 colon, 52.3%; in the test on SNB-75 CNS, 5.09% (active); in the test with SNB-19 CNS, 52.3%; with U251 CNS it was 12.7%; in the test on PC-3 prostate it was 26.8%. The growth with SK-MEL-5 melanoma was 25.9%; in the test on UACC-62 melanoma, 22.1%; with LOX IMVI melanoma it was 35.6%; in the test on SK-MEL-28 melanoma, 44.4%; in the test with EKVX NSCLC, 49.3%; in the test with SN12C renal it was 39.5%. Besides, the growth was 30.4% in the test with UO-31 renal; 32.6% with TK-10 renal; 44.9% with ACHN renal; 32% with CAKI-1 renal; 35.6% with A498 renal; -11.9% (active) in the test with CCRF-CEM leukemia. For the same compound, in the test with MOLT-4 leukemia, the growth was 10.9%.
Take `CC(=O)OC[C@H](O)[C@@]1(O)CC[C@H]2[C@@H]3CCC4=CC(=O)CC[C@]4(C)[C@H]3[C@@H](O)C[C@@]21C`: the growth in the test with HCT-15 colon is 105%; in the test with HT29 colon it was 101%; in the test on SNB-75 CNS, 117%; in the test on SNB-19 CNS, 109%; in the test on U251 CNS, 111%; in the test with PC-3 prostate, 95.4%. The growth in the test on SK-MEL-5 melanoma was 101%; with UACC-62 melanoma, 104%; with LOX IMVI melanoma, 103%; in the test with SK-MEL-28 melanoma, 114%; in the test on EKVX NSCLC it was 87.3%; in the test on SN12C renal, 85.9%. The growth is 78% in the test with UO-31 renal; 112% in the test on TK-10 renal; 111% with ACHN renal; 85.5% in the test on CAKI-1 renal; 112% in the test with A498 renal; 89.4% with CCRF-CEM leukemia. In addition, the growth in the test with MOLT-4 leukemia is 89%.
For `C=C1CC[C@@H]2[C@@](C)(CCC[C@]2(C)C(=O)O)[C@@H]1CC[C@H](CO)CCO`, the growth in the test on HCT-15 colon is 108%; in the test on HT29 colon, 104%; in the test on SNB-75 CNS, 94.8%; with SNB-19 CNS it was 101%; with U251 CNS, 102%; in the test with PC-3 prostate, 99.7%. Besides, the growth was 112% in the test with SK-MEL-5 melanoma; 99.2% with UACC-62 melanoma; 99.1% in the test with LOX IMVI melanoma; 105% with SK-MEL-28 melanoma; 108% with EKVX NSCLC; 103% in the test on SN12C renal. Also, the growth was 79.5% with UO-31 renal; 99.4% in the test on TK-10 renal; 106% in the test with ACHN renal; 101% in the test on CAKI-1 renal; 107% in the test with A498 renal; 102% in the test on CCRF-CEM leukemia. Moreover, in the test on MOLT-4 leukemia, the growth is 88.2%.
Take `O=C(N/N=C/c1ccc2c(c1)OCO2)c1cnn2c1NC(c1ccccc1)C2` (stereo not drawn): the growth was 28% in the test with HCT-15 colon; 26.7% in the test with HT29 colon; 54.8% in the test with SNB-75 CNS; 62.9% in the test on SNB-19 CNS; 69.6% in the test with U251 CNS; 50.2% in the test on PC-3 prostate. For the same compound, the growth in the test on SK-MEL-5 melanoma is 37.3%; with UACC-62 melanoma, 32.7%; with LOX IMVI melanoma, 26.4%; with SK-MEL-28 melanoma it was 71.8%; with SK-MEL-2 melanoma, 50.1%; with SN12C renal, 73.7%. Moreover, the growth in the test with UO-31 renal was 67.5%; in the test on TK-10 renal, 70.3%; in the test with ACHN renal, 46%; with CAKI-1 renal, 21.1%; in the test on CCRF-CEM leukemia, 67.7%; in the test with MOLT-4 leukemia it was 75.2%.
As for `CN1CCN(C)c2cncc(Br)c2C1=O`, the growth in the test on HCT-15 colon was 105%; in the test on HT29 colon it was 107%; in the test on SNB-75 CNS, 101%; with SNB-19 CNS, 106%; in the test with U251 CNS, 106%; with PC-3 prostate, 103%. The growth was 101% in the test on SK-MEL-5 melanoma; 105% in the test with UACC-62 melanoma; 102% with LOX IMVI melanoma; 110% with SK-MEL-28 melanoma; -82.7% (active) in the test on EKVX NSCLC; 101% with SN12C renal. The growth with UO-31 renal is 79.5%; in the test on TK-10 renal, 126%; in the test with ACHN renal, 108%; with CAKI-1 renal, -89.3% (active); in the test on A498 renal it was 85%; with MOLT-4 leukemia, 98.5%.
